Assay results from PubChem BioAssay (EPA / NIEHS).
The source holds several records for some structures; these can differ, active in one and inactive in another. Activity calls are given as the source filed them. How the source made its calls: active means hit-call score of the fitted dose curve at least 0.9, where 1 is the maximum; inactive means score below 0.9.

What was measured:
[1] = BSK_hDFCGF_SRB: Viability Assessment in the BioMAP Diversity Plus: hDFCGF Assay (AID 2283061); conditions: primary human foreskin fibroblasts;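 further: cells exposed to compound for 24 h before the read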
How it was run: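 Human foreskin fibroblasts in 96-well plates were treated 24 h. Total protein was measured by 0.1% SRB staining after 10% TCA fixation, read at 560 nm. Data were fitted bidirectionally against DMSO.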

[2] = read-out: TIMP metallopeptidase inhibitor 1 (TIMP1), TIMP1 (gene 7076); experiment: BSK_hDFCGF_TIMP1: BioMAP Diversity Plus: hDFCGF Assay for TIMP metallopeptidase inhibitor 1 (TIMP1) Biomarker Activity (AID 2283062); conditions: primary human foreskin fibroblasts; actives raise or lower the signal
How it was run: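 Human foreskin fibroblast primary cultures dosed for 24 h; secreted/surface TIMP-1 quantified by ELISA. Bidirectional curve fitting against DMSO baseline; cytotoxicity tracked in parallel cultures by SRB total-protein staining.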

[3] = read-out: Matrix Metallopeptidase 1 (MMP1), MMP1 (gene 4312); experiment: BSK_hDFCGF_MMP1: BioMAP Diversity Plus: hDFCGF Assay for Matrix Metallopeptidase 1 (MMP1) Biomarker Activity (AID 2283064); conditions: primary human foreskin fibroblasts; actives raise or lower the signal
How it was run: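 hDFCGF primary fibroblasts (human foreskin); chemical added; 24 h; MMP1 by ELISA; bidirectional fit vs DMSO.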

[4] = read-out: Vascular cell adhesion molecule 1 (VCAM1), VCAM1 (gene 7412); experiment: BSK_hDFCGF_VCAM1: BioMAP Diversity Plus: hDFCGF Assay for Vascular cell adhesion molecule 1 (VCAM1) Biomarker Activity (AID 2283065); conditions: primary human foreskin fibroblasts; actives raise or lower the signal
How it was run: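 Human foreskin fibroblast primary cells dosed with chemical, VCAM-1 measured by ELISA at 24 h. Bidirectional curve fitting relative to DMSO as negative control/baseline.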

[5] = read-out: Plasminogen activator inhibitor-1 (PAI1), SERPINE1 (gene 5054); experiment: BSK_hDFCGF_PAI1: BioMAP Diversity Plus: hDFCGF Assay for Plasminogen activator inhibitor-1 (PAI1) Biomarker Activity (AID 2283066); conditions: primary human foreskin fibroblasts; actives raise or lower the signal
How it was run: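 Human foreskin fibroblast primary cells, 24 h chemical exposure; PAI-1 measured by ELISA. Bidirectional fitting relative to DMSO; parallel cultures stained with SRB for total protein to flag overt cytotoxicity.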

[6] = read-out: Intercellular Adhesion Molecule 1 (ICAM1), ICAM1 (gene 3383); experiment: BSK_KF3CT_ICAM1: BioMAP Diversity Plus: KF3CT Assay for Intercellular Adhesion Molecule 1 (ICAM1) Biomarker Activity (AID 2283067); conditions: primary human keratinocytes with fibroblasts; actives raise or lower the signal
How it was run: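 Human keratinocyte–foreskin fibroblast co-culture was treated for 24 h. Cell-surface ICAM-1 was quantified by ELISA, fitted bidirectionally relative to DMSO. Cytotoxicity was checked in parallel cultures by SRB total-protein staining.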

[7] = read-out: Interferon-gamma inducible Protein 10 (IP10), CXCL10 (gene 3627); experiment: BSK_KF3CT_IP10: BioMAP Diversity Plus: KF3CT Assay for Interferon-gamma inducible Protein 10 (IP10) Biomarker Activity (AID 2283068); conditions: primary human keratinocytes with fibroblasts; actives raise or lower the signal
How it was run: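 KF3CT co-culture (keratinocytes + foreskin fibroblasts), 24 h compound, IP-10 by ELISA; bidirectional fit vs DMSO baseline.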

[8] = BSK_KF3CT_SRB: Viability Assessment in the BioMAP Diversity Plus: KF3CT Assay (AID 2283069); conditions: primary human keratinocytes with fibroblasts;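 further: total protein by sulforhodamine B staining as a cytotoxicity measure; read 24 h after compound addition; fitted for both signal gain and loss against DMSO baseline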
How it was run: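 Keratinocytes co-cultured with foreskin fibroblasts (human primary); chemical added, 24 h; fix 10% TCA, stain 0.1% SRB, A560. Bidirectional fit vs DMSO.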

[9] = read-out: Interleukin-1 alpha (IL1a), IL1A (gene 3552); experiment: BSK_KF3CT_IL1a: BioMAP Diversity Plus: KF3CT Assay for Interleukin-1 alpha (IL1a) Biomarker Activity (AID 2283070); conditions: primary human keratinocytes with fibroblasts; actives raise or lower the signal
How it was run: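 Chemicals were dosed onto co-cultured human keratinocytes and foreskin fibroblasts, IL-1a was quantified by ELISA at 24 h, and activity was fitted in both directions relative to DMSO controls.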

[10] = read-out: TIMP metallopeptidase inhibitor 2 (TIMP2), TIMP2 (gene 7077); experiment: BSK_KF3CT_TIMP2: BioMAP Diversity Plus: KF3CT Assay for TIMP metallopeptidase inhibitor 2 (TIMP2) Biomarker Activity (AID 2283071); conditions: primary human keratinocytes with fibroblasts; actives raise or lower the signal
How it was run: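 Co-culture of human primary keratinocytes and foreskin fibroblasts, measured 24 h after chemical dosing. TIMP-2 quantified by ELISA and fitted in both directions relative to DMSO. Cytotoxicity checked in parallel cultures by SRB total-protein staining.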

[11] = read-out: Transforming growth factor beta 1 (TGFb1), TGFB1 (gene 7040); experiment: BSK_KF3CT_TGFb1: BioMAP Diversity Plus: KF3CT Assay for Transforming growth factor beta 1 (TGFb1) Biomarker Activity (AID 2283072); conditions: primary human keratinocytes with fibroblasts; actives raise or lower the signal
How it was run: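 Human keratinocyte/foreskin fibroblast co-culture; TGF-b1 measured by ELISA 24 h after dosing, fitted bidirectionally versus DMSO. Cytotoxicity checked in parallel cultures by total protein (SRB staining, 560 nm).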

[12] = read-out: C-C motif chemokine 2 (Homo sapiens) (UniProt P13500); experiment: BSK_KF3CT_MCP1: BioMAP Diversity Plus: KF3CT Assay for Monocyte Chemoattractant Protein 1 (MCP1/CCL2) Biomarker Activity (AID 2283073); conditions: primary human keratinocytes with fibroblasts; actives raise or lower the signal
How it was run: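 Human keratinocyte–foreskin fibroblast co-culture; MCP-1 measured by ELISA 24 h after dosing. Bidirectional fit vs DMSO; cytotoxicity tracked by SRB total protein in parallel cultures.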

[13] = read-out: Matrix Metallopeptidase 9 (MMP9), MMP9 (gene 4318); experiment: BSK_KF3CT_MMP9: BioMAP Diversity Plus: KF3CT Assay for Matrix Metallopeptidase 9 (MMP9) Biomarker Activity (AID 2283074); conditions: primary human keratinocytes with fibroblasts; actives raise or lower the signal
How it was run: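 Human keratinocyte/foreskin fibroblast co-culture; compound added; 24 h; MMP-9 by ELISA; bidirectional fit vs DMSO baseline.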

[14] = read-out: urokinase plasminogen activator (uPA), PLAU (gene 5328); experiment: BSK_KF3CT_uPA: BioMAP Diversity Plus: KF3CT Assay for urokinase plasminogen activator (uPA) Biomarker Activity (AID 2283075); conditions: primary human keratinocytes with fibroblasts; actives raise or lower the signal
How it was run: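 ELISA readout of uPA, analyzed for signal gain or loss relative to DMSO, from a human primary keratinocyte–foreskin fibroblast co-culture measured 24 h after chemical treatment.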

[15] = read-out: CD40, CD40 (gene 958); experiment: BSK_LPS_CD40: BioMAP Diversity Plus: LPS Assay for CD40 Biomarker Activity (AID 2283076); conditions: primary human HUVEC with PBMC; actives raise or lower the signal
How it was run: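 HUVEC plus PBMC co-culture stimulated with LPS; CD40 quantified by ELISA 24 h after compound dosing. Fitting was bidirectional relative to DMSO. SRB staining of parallel cultures flagged overt cytotoxicity.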

[16] = read-out: E-selectin (Homo sapiens) (UniProt P16581); experiment: BSK_LPS_Eselectin: BioMAP Diversity Plus: LPS Assay for Eselectin Biomarker Activity (AID 2283077); conditions: primary human HUVEC with PBMC; actives raise or lower the signal
How it was run: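 Human umbilical vein endothelial cells co-cultured with PBMC under LPS stimulation; cell-surface E-selectin measured by ELISA 24 h after dosing. Change in either direction versus DMSO, with SRB total-protein staining in parallel cultures for cytotoxicity.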

[17] = read-out: Interleukin-8 (IL8), CXCL8 (gene 3576); experiment: BSK_LPS_IL8: BioMAP Diversity Plus: LPS Assay for Interleukin-8 (IL8) Biomarker Activity (AID 2283078); conditions: primary human HUVEC with PBMC; actives raise or lower the signal
How it was run: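 Human umbilical vein endothelial cells co-cultured with PBMC, LPS-stimulated, exposed to compound for 24 h. IL-8 quantified by ELISA; fitted in both directions against DMSO, with SRB total-protein staining of parallel cultures for cytotoxicity.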

[18] = BSK_LPS_SRB: Viability Assessment in the BioMAP Diversity Plus: LPS Assay (AID 2283079); conditions: primary human HUVEC with PBMC;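 further: total protein by sulforhodamine B absorbance as a cytotoxicity measure; measured one day after compound addition; fitted in both directions against DMSO so loss or gain of signal counts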
How it was run: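 Co-culture of human umbilical vein endothelial cells and PBMC, read 24 h after dosing. Total protein by 0.1% SRB staining after 10% TCA fixation, absorbance at 560 nm; bidirectional fit against DMSO.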

Measured: AC50

Chain of E-selectin (Homo sapiens) (P16581 whole entry, looked up): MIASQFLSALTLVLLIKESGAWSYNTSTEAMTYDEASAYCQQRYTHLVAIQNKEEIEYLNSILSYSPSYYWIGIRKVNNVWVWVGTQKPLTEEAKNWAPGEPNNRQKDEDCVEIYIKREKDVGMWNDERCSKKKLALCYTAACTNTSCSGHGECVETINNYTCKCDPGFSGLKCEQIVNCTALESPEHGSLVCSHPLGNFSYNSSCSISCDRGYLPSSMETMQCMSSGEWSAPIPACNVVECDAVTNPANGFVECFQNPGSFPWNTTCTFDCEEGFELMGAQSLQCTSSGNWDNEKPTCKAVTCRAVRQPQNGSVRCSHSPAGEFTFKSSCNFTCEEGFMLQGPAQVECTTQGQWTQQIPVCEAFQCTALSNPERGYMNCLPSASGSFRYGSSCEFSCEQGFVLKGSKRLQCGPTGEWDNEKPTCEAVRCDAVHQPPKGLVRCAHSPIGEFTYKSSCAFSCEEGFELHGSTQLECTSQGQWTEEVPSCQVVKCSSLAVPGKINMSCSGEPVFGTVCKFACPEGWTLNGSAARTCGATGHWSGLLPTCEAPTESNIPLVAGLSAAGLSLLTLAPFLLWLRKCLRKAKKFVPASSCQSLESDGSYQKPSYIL

O=C(Cl)c1c(Cl)c(Cl)c(C(=O)Cl)c(Cl)c1Cl
active: [5] 0.016 µM
inactive: all other assays above

CC(Cl)COP(=O)(OCC(C)Cl)OCC(C)Cl (configuration not stated)
inactive: all assays above

CCOC(=O)/C=C\C(=O)OCC
active: [12] 3.97 µM
inactive: all other assays above

O=C(O)C(F)(F)C(F)(F)C(F)(F)C(F)(F)C(=O)O
active: [17] 30 µM
inactive: [1] | [2] | [3] | [4] | [5] | [6] | [7] | [8] | [9] | [10] | [12] | [13] | [14] | [15] | [16] | [17] | [18]
